A selection: hits, their analogues and other compounds. The true share with any hit is near 4.1%.
DAX1 inh-1: NR0B1 (DAX1) inhibition; P51843; HEK293 Gal4-DAX1 luciferase reporter, luminescence; inhibition, % at 6.75 µM; AID 504766; 0.99% of 340,000 active;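 active = inhibition above the mean over all tested compounds plus 3 SD, cut at about 4.2% in these data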;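 note: 0% = DAX1-transfected cells with DMSO and 100% = empty-vector control cells with DMSO; inhibition shows as a rise in luminescence from relieved DAX1 repression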
hcDAF12 agonist: activates DAF-12 receptor from parasite H. contortus; activation, % at 6.8 µM; 1.4% of 370,000 active; HEK293 hcDAF-12 lit1-tk-luc reporter, luminescence; 0% DMSO, 100% Δ7-dafachronic acid;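 active = activation above the mean of all tested compounds plus 3 SD, cut at about 5.5% in these data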;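 note: 100% = response to 3 µM Δ7-dafachronic acid high control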
DAX1 inh-2: DAX1 (NR0B1) inhibition, primary screen. HEK293T StAR-luciferase reporter, SF-1/DAX-1 repression relief. inhibition, % at 6.8 µM. 1.1% of 370,000 active;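 active = inhibition above the mean over all tested compounds plus 3 SD, cut at about 3.6% in these data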;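 note: 0% = DAX-1 cells with DMSO and 100% = cells lacking DAX-1 with DMSO; higher inhibition means more luminescence from relief of DAX-1 repression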
hgDAF-12 ag: agonists of H. glycines DAF-12 nuclear receptor; HEK293 GAL4-hgDAF12 UAS-luciferase reporter, agonist luminescence; normalized to butyrate control; activation, % at 6.8 µM; 1.8% of 370,000 active;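 active = activation above a cutoff set at the mean of all screened compounds plus 3 SD, cut at about 10% in these data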;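 note: 0% = DMSO wells and 100% = sodium butyrate wells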
ssDAF-12 act: S. stercoralis DAF-12 activation, primary screen; 1% of 370,000 active; HEK293 ssDAF-12/GRIP1 lit1-tk-luc reporter, luminescence; % of 3 µM dafachronic acid response; activation, % at 6.8 µM;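 active = activation above the mean over all tested compounds plus 3 SD, cut at about 0.9% in these data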;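 note: 0% = DMSO-only wells and 100% = 3 µM delta7-dafachronic acid wells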
LXRb hcDAF ctr: activates human LXR-beta, counter-screen for hcDAF-12 agonists; shares compounds with hcDAF12 agonist; HEK293 Gal4-LXR tk-luc reporter, luminescence, 24 h; normalized: DMSO 0%, positive control 100%; activation, % at 6.8 µM; 3,400 tested, under 10 active; AID 743027;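 active = mean percent activation of the reporter above a cutoff set as the average over tested compounds plus their standard deviation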
Target sequence (P55055 whole entry, looked up, the tested form may be a part): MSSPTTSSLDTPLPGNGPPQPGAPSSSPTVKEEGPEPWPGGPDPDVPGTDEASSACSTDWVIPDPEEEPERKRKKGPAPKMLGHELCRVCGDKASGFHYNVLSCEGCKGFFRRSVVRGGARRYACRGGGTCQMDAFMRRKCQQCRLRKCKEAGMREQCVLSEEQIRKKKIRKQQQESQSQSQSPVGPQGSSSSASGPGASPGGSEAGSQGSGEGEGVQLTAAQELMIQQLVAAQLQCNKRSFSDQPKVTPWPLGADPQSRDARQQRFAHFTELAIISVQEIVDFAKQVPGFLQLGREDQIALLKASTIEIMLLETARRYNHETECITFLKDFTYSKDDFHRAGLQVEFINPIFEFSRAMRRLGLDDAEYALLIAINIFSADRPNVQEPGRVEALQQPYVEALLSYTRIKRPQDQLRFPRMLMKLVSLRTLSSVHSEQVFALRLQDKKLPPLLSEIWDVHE
hcDAF12 ag: hcDAF-12 agonism, confirmation assay; shares compounds with hcDAF12 agonist; activation, % at 6.8 µM; HEK293 hcDAF-12 lit1-tk-luc reporter, luminescence; % of Δ7-dafachronic acid response; AID 743032; 61% of 3,400 active;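 active = mean activation across triplicate tests above the threshold derived from the earlier primary screen, cut at about 5.5% in these data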;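 note: 0% = DMSO only wells and 100% = 3 µM Δ7-dafachronic acid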
Starred values were filed as active, the others as inactive; nt = no result shown.

SMILES	DAX1 inh-1	hcDAF12 agonist	DAX1 inh-2	hgDAF-12 ag	ssDAF-12 act	LXRb hcDAF ctr	hcDAF12 ag
Cc1cccc(-c2nnc(SCc3cccc4ccccc34)n2-c2ccc(Cl)cc2)c1	nt	-3.2	-3.1	-4.4	-1.9	nt	nt
COc1ccc(CN(C)S(=O)(=O)c2nnc(NC(=O)c3ccccc3OC)s2)cc1OC	-0.2	7.7*	0.7	2.2	-0.1	-0.2	4.5
C=CCn1c(COc2ccccc2)nnc1SCC(=O)Nc1ccc(S(=O)(=O)Nc2cc(C)nc(C)n2)cc1	nt	1.6	0.5	2.9	-0.6	nt	nt
Nc1ccccc1N=Nc1ccccc1N	1.0	6.7*	1.1	9.7	0.6	1.1	9.2*
Cn1c(O)c(N=Nc2nc(-c3ccccc3)cs2)c2ccccc21	1.4	11.8*	0.2	1.5	-0.3	0.0	7.4*
CCOc1ccc(NC(=O)c2ccc(NC(=O)COC(=O)Cc3ccc(OC)cc3)cc2)cc1	0.5	-0.3	0.9	4.7	-0.5	nt	nt
C=CCS/C(N)=N\N=C\c1c(O)ccc2ccccc12	4.2	14.1*	3.4	17.0*	1.9*	1.1	11.2*
CCCCNC(=O)C1(C(=O)C2CC2)CC(c2ccccc2C(F)(F)F)=NO1 (stereo unspecified)	nt	4.8	-0.7	-2.5	-0.5	nt	nt
CCc1ccc(OCc2nc(-c3ccccn3)no2)c(Br)c1	-1.4	7.7*	7.1*	8.4	1.0*	1.5	6.4*
CCn1cc(/C=N/O)c(C)n1	0.5	-0.1	-0.6	4.0	-1.3	nt	nt
NC(=S)COc1ccccc1	2.6	-2.8	0.1	0.4	-1.8	nt	nt
COc1ccccc1C(=O)NNC(=O)c1ccc(F)cc1	1.3	9.3*	1.6	10.0	-0.1	0.7	6.8*
c1ccc(-c2nnc(-c3ccccn3)s2)nc1	-3.0	9.6*	2.4	13.1*	1.0*	1.7	14.1*
CCCCN(CC)C(=O)c1cc2cc3ccc(OC)cc3nc2o1	-0.4	-1.8	0.1	6.1	-0.9	nt	nt
N/C(=N\OC(=O)c1ccccc1[N+](=O)[O-])c1cccnc1	0.4	4.6	-0.3	4.4	0.2	nt	nt
Cn1c(=O)c(C(=O)CN2CCc3ccccc32)c(N)n(Cc2ccccc2)c1=O	0.5	8.0*	0.4	3.5	0.6	-0.3	2.5
CCOC(=O)N1CCN(C(=O)C[C@H]2C[C@@]3(C(=O)OC)C(=C[C@H](C(C)C)O[C@@H]3C3CC3)N(Cc3ccc4c(c3)OCO4)C2=O)CC1	nt	0.6	-1.0	-2.6	-1.3	nt	nt
CC(C)(C)NC(=S)N/N=C/c1cc(Br)c(O)c(Br)c1	2.1	7.4*	-0.2	1.4	0.9	-0.2	1.3
CCOc1ccc2c(c1)c1nc3ccccc3nc1n2C	0.4	5.3	-0.2	3.7	0.0	nt	nt
Cc1occc1C(=O)N/N=C/C(Br)=C\c1ccccc1	4.0	8.8*	2.2	10.9*	0.9	1.5	4.1
COC(=O)[C@]12C[C@H](CC(=O)N3CCN(C(=O)c4ccco4)CC3)C(=O)N(Cc3ccc(Cl)cc3Cl)C1=C[C@H](C(C)C)O[C@@H]2C1CC1	nt	-2.7	-1.4	0.6	-1.6	nt	nt
COc1ccccc1C(=O)NNC(=S)Nc1ccccc1	3.2	10.7*	1.3	6.6	-0.1	0.1	9.0*
Cn1cccc1C(=O)NCC1CCCCC1	0.4	-0.4	-0.6	10.0	-1.0	nt	nt
N/C(=N\OC(=O)c1cccc(Cl)c1)c1ccccn1	-4.5	12.6*	3.9*	10.1	0.9	1.5	8.2*
Cc1ccc(NC(=O)N2CCc3ccccc3C2)cc1	2.2	7.4*	1.5	8.2	0.6	0.8	6.7*
SMILES	DAX1 inh-1	hcDAF12 agonist	DAX1 inh-2	hgDAF-12 ag	ssDAF-12 act	LXRb hcDAF ctr	hcDAF12 ag
O=C(Nc1nc2ccccc2[nH]1)Nc1ccccc1F	1.6	24.0*	3.0	22.1*	4.8*	2.3	19.7*
Oc1csc(Cc2nc(-c3ccc(Br)cc3)cs2)n1	2.0	8.8*	2.0	12.3*	-0.1	0.5	7.6*
Cc1nn(-c2nc3ccccc3s2)c(N)c1Sc1ccc(F)cc1	3.4	6.6*	1.7	7.2	0.8	0.8	13.8*
CCOC(=O)C1CCCN(C(=O)Cc2c(C(=O)O)[nH]c3ccccc23)C1 (stereo unspecified)	1.0	6.8*	0.1	0.3	-0.3	-0.2	2.6
CCOC(=O)C1CCCCN1C(=O)CCc1nnc(-c2ccc3c(c2)OCO3)o1 (stereo unspecified)	0.8	7.7*	3.5	4.5	-1.1	0.0	1.5
CCCC/C=C1/[C@H](c2ccccc2)N(C)C2=N[C@@H](c3ccccc3)CC(=O)N21	nt	-4.0	nt	-2.6	-1.8	nt	nt
CCc1ccc(-n2nc3cc(C)c(N)cc3n2)cc1	4.1	15.7*	3.2	14.0*	4.1*	1.9	20.0*
Cc1ccc(CN2CCCCC(NC(=O)c3ccc(-c4ccccc4)cc3)C2=O)cc1 (stereo unspecified)	nt	-3.8	-4.0	0.5	-1.8	nt	nt
CN(C)c1ccc(/C=N/NC(=O)c2ccccc2Cl)cc1	-1.2	0.9	-2.0	5.2	-0.8	nt	nt
O=C(NCc1ccc(C(=O)N2CCOCC2)cc1)c1cccc(Br)c1	nt	-1.0	0.0	-0.7	-0.7	nt	nt
Cc1ccc(-c2nc(-c3ccccc3)no2)cc1	2.3	6.8*	3.9*	12.7*	0.2	1.4	8.5*
Cc1cc2c(C)ccc(C)c2nc1SCC(=O)c1cccs1	0.2	1.2	-0.4	-1.6	-1.5	nt	nt
COc1ccc(OC)c(Nc2nc(-c3cccs3)cs2)c1	-0.6	7.4*	0.5	3.6	0.9*	-0.1	4.6
O=C(N/N=C\c1cc2c(cc1[N+](=O)[O-])OCO2)c1cccs1	2.9	-0.2	1.5	1.9	-0.5	nt	nt
Cc1cc2c(c(=O)o1)[C@@]1(C(=O)N(C)c3ccccc31)C1=C(CC3(CCCCC3)OC1=O)O2	nt	-2.8	0.7	1.2	-1.1	nt	nt
Clc1ccc(/C=C/c2ncc3ccccn23)cc1	1.7	11.0*	3.5	11.4*	1.6*	0.6	4.6
CCOC(=O)c1sc2nc(-c3ccccc3)ccc2c1N	2.5	9.0*	4.3*	24.1*	0.4	2.0	10.8*
CCN=C1NC(c2cccc(F)c2)C(C(=O)OC)=C(C)N1Cc1ccccc1C(F)(F)F (stereo unspecified)	nt	0.4	0.8	-0.7	-1.8	nt	nt
Cc1csc(SC(C)C(=O)Nc2ccc(S(=O)(=O)N3CCCC3)cc2)n1 (stereo unspecified)	-0.7	-0.9	1.5	3.7	-1.5	nt	nt
O=C(NCc1ccccc1)O[C@H]1CC[C@@]23CCCN2C(=O)CCC[C@H]3C1	nt	-2.2	nt	1.6	-1.9	nt	nt
O=C(NCCN1CCC(Cc2ccccc2)CC1)C1CCCN(S(=O)(=O)c2ccc(Br)s2)C1 (stereo unspecified)	nt	-4.6	-2.7	-3.3	-1.5	nt	nt
